Laboratory results taken from PubChem BioAssay (NCI).
The panel holds about 83,000 compounds, 20% with a hit somewhere; the sample as a whole holds those more often.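 48-hour exposure, single concentration, 96-well plates; percent growth endpoint where 0 means no net growth. Active: below 10.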 Activity calls are given as the source filed them.

System: SN12C renal
Assay: NCI-60 one-dose screen, 48 h (100 = growth as untreated, 0 = no growth, -100 = all killed)
Settings: 10 µM unless noted
Procedure: Growth inhibition of the SN12C human tumor cell line is measured as a screen for anti-cancer activity. Cells are grown in 96 well plates and exposed to the test compound for 48 hours. Compounds are tested at a single concentration, which is 10^-5 M for most compounds. The reported endpoint is percent growth (GI% or GIPRCNT), where numbers from 0 - 100% represent growth inhibition, and numbers from -100% - 0 represent cell death. For example, a value of 40 represents 60% growth inhibition. A value of 0 means no net growth occurred over the course of the experiment. A value of -40 indicates 40% of cells at the beginning of the experiment died by the end of the experiment. A value of -100 means all cells are dead at the end of the experiment.
NCI-60 Human Tumor Cell Lines Screen was performed using the standard one-dose NCI protocol, which is described in more detail at https://dtp.cancer.gov/discovery_development/nci-60/default.htm.
Compounds with GIPRCNT values below 10 were considered active. Activity score was based on GIPRCNT using the following formula: […]
Score is 0 for GIPRCNT values of 100 or above, 50 for GIPRCNT values of 0, and 100 for GIPRCNT values of -100.

With `COc1cc(/C=C\c2cc(OC)c(OC)c(OC)c2)cc(N/C=C\C(=O)c2cc(OC)c(OC)c(OC)c2)c1OC` as the molecule, how does the growth read?
The growth was 36.9% (inactive).

How did the growth turn out when `CC1=C(CCCOC(=O)CN)C2=C(C)C3(CC3)[C@@](C)(O)C(=O)C2=C1` was run?
Its growth is 81.3% (inactive).

With `COC(=O)C1OC(Oc2ccc(N(CCCl)CCCl)cc2)C(OC(C)=O)C(OC(C)=O)C1OC(C)=O` (stereo not given) as the molecule, how does the growth read?
Its growth is 62.4% (inactive).

`CC1=C(O)[C@@](C)(CCCCC[C@H](C)CCCCc2ccc(O)cc2)OOC1=O` was tested. Which growth did it give?
Its growth is 88.5% (inactive).

For `ClCCN(CCCl)c1ccc(OCc2ccccc2)cc1`, which growth is on record?
Its growth is 30.8% (inactive).

For `Cn1cc(C=O)c2nccnc21`, which growth is on record?
The growth was 104% (inactive).

How did the growth turn out when `CN(C)C1C(=O)C(C(N)=O)=C(O)C2(O)C(=O)C3=C(O)c4c(O)cccc4C(C)(O)C3CC12.[Cl][Sb]([Cl])[Cl]` (stereo not given) was run?
The growth was 41.8% (inactive).

For `CC12CCC=CC1CCC1C2CCC2(C)C(c3ccc(=O)oc3)CCC12O` (stereo not given), which growth is on record?
The growth was -18.8% (active).

Which growth does the source give for `Brc1ccc2c(c1)c(-c1nc(-c3c[nH]c4ncccc34)cs1)cn2CCN1CCOCC1` here?
The growth was 71.5% (inactive).

For `Cc1ccc(C(=O)NCCCOc2ccc(N)cc2Cl)cc1S(=O)(=O)F`, which growth is on record?
The growth was 105% (inactive).

Which growth does the source give for `COC(=O)CCC1=C(C)c2cc3[n-]c(cc4nc(cc5[n-]c(cc1n2)c(CCC(=O)OC)c5C)C=C4C)cc3C.[Cd+2]` here?
The growth was 71.2% (inactive).

For `CCn1c2ccccc2c2cc(C(=O)c3ccc(C)c4ccccc34)ccc21`, which growth is on record?
Its growth is 22.7% (inactive).

For `COc1ccc(Nc2ccnc3cc(Cl)ccc23)cc1CN(CCCl)CCCl`, which growth is on record?
The growth was 2.25% (active).

Which growth does the source give for `COc1ccc(S(=O)(=O)Nc2c(/C=C\c3cc(OC)c(OC)c(OC)c3)ccc(OC)c2O)cc1OC` here?
Its growth is 31% (inactive).

Which growth does the source give for `Nc1ccc(-c2nc3cc(F)ccc3[se]2)cc1F` here?
Its growth is 83% (inactive).

With `CC[C@H](C)[C@H](NC(=O)c1nccn1C)C(=O)N(C)[C@H](C[C@@H](OC(C)=O)c1nc(C(=O)N[C@@H](Cc2ccccc2)C[C@H](C)C(=O)OC)cs1)C(C)C` as the molecule, how does the growth read?
Its growth is 40.2% (inactive).

`COC(C(=O)[C@@H](O)[C@@H](C)O)[C@@H]1Cc2cc3cc(O[C@H]4C[C@@H](O[C@H]5C[C@@H](O)[C@H](O)C(C)O5)[C@H](O)C(C)O4)c(C)c(O)c3c(O)c2C(=O)[C@H]1O[C@H]1C[C@@H](O[C@H]2C[C@@H](O[C@H]3C[C@@H](O)[C@@H](O)C(C)O3)[C@@H](O)C(C)O2)[C@H](O)C(C)O1` (stereo not given in full) was tested. Which growth did it give?
Its growth is 7.47% (active).

For `CCCOC(=O)N[C@H]1CCc2c(Br)c(OC)c(OC)c(OC)c2-c2ccc(SC)c(=O)cc21`, which growth is on record?
The growth was 14.1% (inactive).

For `Cc1ccc(N2COOC3(OOC2)C2CC4CC(C2)CC3C4)cc1`, which growth is on record?
The growth was 106% (inactive).

With `Cc1cc(N(CCCl)CCCl)ccc1C=Nc1cccnc1` as the molecule, how does the growth read?
The growth was 57.2% (inactive).

For `CO[C@H]1CC[C@@]2(C)C(=CC[C@@H]3[C@@H]2CC[C@]2(C)C(=O)C(=O)C[C@@H]32)C1`, which growth is on record?
The growth was 95.5% (inactive).

How did the growth turn out when `O=P(Oc1ccc(Cl)cc1)(N1CC1)N1CC1` was run?
Its growth is 86.7% (inactive).

For `Clc1cccc(Cl)c1Cl`, which growth is on record?
Its growth is 120% (inactive).

For `COC(=O)[C@@]1(O)C[C@H]2O[C@]1(C)n1c3ccccc3c3c4c(c5c6ccccc6n2c5c31)C(=O)NC4`, which growth is on record?
The growth was -47.2% (active).

With `CC[C@]12C=CCN3CC[C@@]4(c5ccc(OC)cc5N(C)[C@H]4[C@@](O)(C(=O)OC)[C@@H]1OC(=O)CCCC[P+](c1ccccc1)(c1ccccc1)c1ccccc1)[C@@H]32` as the molecule, how does the growth read?
Its growth is 4.56% (active).

With `COC(=O)[C@@H](C)C[C@H](Cc1ccccc1)NC(=O)c1nc([C@@H](C[C@H](C(C)C)N(C)C(=O)[C@@H](NC(=O)[C@H]2CCCCN2C)C(C)C)OC(C)=O)sc1C` as the molecule, how does the growth read?
Its growth is 18.3% (inactive).

`CC[CH2][Sn]([Cl])([Cl])[CH2]CC` was tested. Which growth did it give?
The growth was 74.5% (inactive).

How did the growth turn out when `CC(CO)NC1CCCCC1` (stereo not given) was run?
The growth was 111% (inactive).

How did the growth turn out when `C=CC[n+]1ccc(-c2cc[n+](CC=C)cc2)cc1` was run?
Its growth is 103% (inactive).

`CC[S][Hg][Cl]` was tested. Which growth did it give?
The growth was 105% (inactive).

How did the growth turn out when `[Cl][Hg][c]1cc(Br)cc(Br)c1` was run?
Its growth is 24% (inactive).

`CC1(C)N=C(N)N=C(N)N1c1ccc(CCC(=O)Nc2ccc(S(=O)(=O)F)cc2)c(Cl)c1` was tested. Which growth did it give?
Its growth is 28.9% (inactive).

With `COC(=O)CCc1c[nH]c2ccc(N(CCCl)CCCl)cc12` as the molecule, how does the growth read?
The growth was 36.6% (inactive).

`CCOC(=O)C(Cc1ccc(N(CCCl)CCCl)cc1)NC(=O)C(CC(C)C)NC(C)=O` (stereo not given) was tested. Which growth did it give?
Its growth is 25.4% (inactive).

How did the growth turn out when `CCOC(=O)[C@@H](C)C[C@H](Cc1ccccc1)NC(=O)c1nc([C@@H](C[C@H](C(C)C)N(C)C(=O)[C@@H](NC(=O)[C@H]2CCCCN2C)C(C)C)OC(C)=O)sc1CCOCc1ccccc1` was run?
Its growth is -58.9% (active).

How did the growth turn out when `C[C@@H]1C[C@@]2(C)[C@@H](CC[C@@H]3[C@@H]2CC[C@]2(C)C(=O)CC[C@@H]32)CC1=O` was run?
The growth was 103% (inactive).

With `CC12CCC3C(CCC4=CC(=O)CCC43CF)C1CCC2=O` (stereo not given) as the molecule, how does the growth read?
The growth was 113% (inactive).

For `CC(CC1CCCCC1)NCc1ccccc1` (stereo not given), which growth is on record?
Its growth is 94% (inactive).

Which growth does the source give for `Clc1cccc(NCOOC2(OOCNc3cccc(Cl)c3)CCCCC2)c1` here?
The growth was 91.9% (inactive).

`O=C1Nc2ccccc2C2c3cccn3-c3ccccc3CN12` (stereo not given) was tested. Which growth did it give?
Its growth is 69.4% (inactive).
